Data as given in PubChem BioAssay.
Unmarked numbers belong to inactive results. The source made the active and inactive calls. Unless noted, no stated cut-off is given here; in the data, active means inhibition above about 25%; inactive means the rest.

Experiments:
[1] = target: Nuclear receptor coactivator 1 (Homo sapiens) (UniProt Q15788); test: NCOA1 GAL4-fusion reporter inhibition – cell-based, luminescence, quadruplicate, confirmation (AID 588820;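 active means mean inhibition above 46.68%, the untreated control wells mean plus 3 SD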;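 further: 0% = DMSO wells and 100% = gossypol 36 µM treated wells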); conditions: HEK293 GAL4-SRC1 luciferase reporter, at 3.6 µM, active compounds read high
[2] = repression of VP16-driven luciferase reporter – cell-based, luminescence, high throughput, counter-screen for SRC1 inhibitor project (AID 588824); conditions: cell-based VP16 transactivation luciferase luminescence; at 3.6 µM; active compounds read high

Chain of Nuclear receptor coactivator 1 (Homo sapiens) (Q15788 whole entry, looked up, the tested form may be a part): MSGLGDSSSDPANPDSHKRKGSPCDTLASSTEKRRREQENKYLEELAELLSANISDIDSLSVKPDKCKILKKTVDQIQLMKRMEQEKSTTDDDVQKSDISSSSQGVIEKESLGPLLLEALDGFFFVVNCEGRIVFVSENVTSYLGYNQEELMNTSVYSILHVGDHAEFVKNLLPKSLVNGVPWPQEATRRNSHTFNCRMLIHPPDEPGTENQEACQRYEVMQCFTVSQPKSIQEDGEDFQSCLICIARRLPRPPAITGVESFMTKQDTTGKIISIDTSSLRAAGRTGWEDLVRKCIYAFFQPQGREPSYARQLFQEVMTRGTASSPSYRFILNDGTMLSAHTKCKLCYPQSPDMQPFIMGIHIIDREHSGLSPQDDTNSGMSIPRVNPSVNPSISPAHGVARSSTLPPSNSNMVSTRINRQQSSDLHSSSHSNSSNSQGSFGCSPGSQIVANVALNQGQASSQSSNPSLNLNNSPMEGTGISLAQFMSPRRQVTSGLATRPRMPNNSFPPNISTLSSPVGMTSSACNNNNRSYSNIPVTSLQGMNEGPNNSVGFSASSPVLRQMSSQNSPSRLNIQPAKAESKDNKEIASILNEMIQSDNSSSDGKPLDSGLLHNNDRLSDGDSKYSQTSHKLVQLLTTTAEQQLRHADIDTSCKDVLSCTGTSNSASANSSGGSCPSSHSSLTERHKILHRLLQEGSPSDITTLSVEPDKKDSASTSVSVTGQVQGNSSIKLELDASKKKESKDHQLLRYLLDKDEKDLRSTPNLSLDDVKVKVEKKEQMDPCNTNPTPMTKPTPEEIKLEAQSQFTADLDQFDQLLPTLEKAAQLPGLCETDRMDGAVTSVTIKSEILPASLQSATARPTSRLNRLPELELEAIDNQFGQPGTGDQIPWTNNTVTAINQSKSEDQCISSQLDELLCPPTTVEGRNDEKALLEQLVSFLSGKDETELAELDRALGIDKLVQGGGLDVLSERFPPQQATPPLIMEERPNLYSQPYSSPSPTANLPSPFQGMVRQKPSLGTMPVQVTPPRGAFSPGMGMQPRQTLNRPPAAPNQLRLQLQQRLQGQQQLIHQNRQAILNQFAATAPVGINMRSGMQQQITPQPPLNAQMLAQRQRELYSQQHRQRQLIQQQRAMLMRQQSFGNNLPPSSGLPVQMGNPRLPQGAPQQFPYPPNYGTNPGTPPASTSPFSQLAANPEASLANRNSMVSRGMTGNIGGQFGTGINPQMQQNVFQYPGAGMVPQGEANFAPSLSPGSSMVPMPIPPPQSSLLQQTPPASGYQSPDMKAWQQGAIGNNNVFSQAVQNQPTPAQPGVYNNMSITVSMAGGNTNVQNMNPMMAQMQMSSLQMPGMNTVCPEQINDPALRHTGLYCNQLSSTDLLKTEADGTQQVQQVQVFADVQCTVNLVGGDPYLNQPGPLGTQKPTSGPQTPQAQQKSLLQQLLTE

Row | SMILES | inhibition [1] [%] | inhibition [2]
1 | Nc1ccn(C2OC(CO)C(O)C2O)c(=O)n1 (stereo unspecified) | 24.8 | 20.1%
2 | O=C(CNC(=O)c1cccc(F)c1)N/N=C/c1cc(Br)ccc1OC(=O)/C=C/c1ccco1 | 3.9 | 6.51%
3 | Cn1c(=O)c2[nH]c(COc3ccc(C(C)(C)C)cc3)nc2n(C)c1=O | 29.4 | 18.8%
4 | CC(Oc1ccc(F)cc1)C(=O)Nc1cc(S(=O)(=O)N2CCCCC2)ccc1N1CCOCC1 (stereo unspecified) | -3.38 | 6%
5 | Cc1ccc(S(=O)(=O)N2CCN(C(=O)c3ccc(S(=O)(=O)N4CCCC4)cc3)CC2)cc1 | 1.07 | 9%
6 | CCOc1ccc(NC(=S)N2CCC(NC(=O)c3ccco3)CC2)cc1 | -7.01 | -4.78%
7 | Fc1cccc(Cl)c1Cn1nnc2c(NCc3ccncc3)ncnc21 | -0.7 | 4.51%
8 | O=C(Nc1ccccc1)c1ccc(S(=O)(=O)NCc2cccnc2)cc1 | -8.68 | 0.28%
9 | COc1ccc(-c2[nH]ncc2CN2CCC(O)(c3ccc(Cl)cc3)CC2)cc1 | 13.2 | 10.8%
10 | COc1cc(OC)c(NS(=O)(=O)c2ccc(Cl)c(C(=O)OC(C)C(=O)N3CCCC3)c2)cc1Cl (stereo unspecified) | -10.2 | 10.7%
11 | Cc1cc(C)n(-c2ccc(C(=O)Nc3ccc(C)c(S(=O)(=O)N4CCOCC4)c3)cc2)n1 | 0.36 | -1.58%
12 | CCOC(=O)N1CCN(C(=O)c2cc(-c3ccncc3)nc3ccccc23)CC1 | -21.2 | 3.82%
13 | O=C(NNc1ccnc2cc(Cl)ccc12)C1CCCCC1 | -34.1 | 31.1% (active)
14 | COc1ccccc1CCNC(=O)CCn1c(=O)c2cccn2c2ccc(F)cc21 | -9.66 | -15.2%
15 | Fc1cc2[nH]cnc2cc1Cl | -2.02 | -5.47%
16 | O=S(=O)(NCc1ccncc1)c1ccc(Br)s1 | -15.5 | 28.8% (active)
17 | CCOC(=O)C1=C(COC(=O)Cc2ccc(Br)cc2)NC(=O)NC1C (stereo unspecified) | -7.28 | -12.6%

Row | SMILES | inhibition [1] [%] | inhibition [2]
18 | COCCN1C2=C(C(=O)CC(C)(C)C2)C(c2ccc(OC)c(OC)c2)C2=C1CC(C)(C)CC2=O | -10.8 | 12%
19 | O=C(CNC(=O)c1ccco1)Nc1ccncc1 | -25.7 | -3.08%
20 | COc1ccc(Cl)cc1NC(=O)CSc1nc(=O)n(CCN(C)C)c2c1CCCC2 | -13.4 | -0.03%
21 | Cc1cccc(Oc2ncnc(N)c2[N+](=O)[O-])c1C | -14.1 | 5.89%
22 | COc1ccccc1NC(=O)CN(c1ccccc1)S(=O)(=O)c1ccccc1 | -16.7 | -7.82%
23 | O=C(Nc1nc(-c2ccccn2)cs1)c1cccc(S(=O)(=O)N2CCOCC2)c1 | 25 | 20%
24 | CN(Cc1ccc(OC(F)F)cc1)C(=O)c1cccc(S(=O)(=O)N2CCN(Cc3ccccc3)CC2)c1 | -14 | 35% (active)
25 | Cc1cc(C)cc(NS(=O)(=O)c2ccc3[nH]c(=O)ccc3c2)c1 | -17.7 | -3.07%
26 | COc1ccccc1CCC(=O)Nc1cccc(S(=O)(=O)N2CCCCCC2)c1 | -1.96 | -7.85%
27 | COc1ccc(CCNC(=O)C(=O)NCC2CCCN2S(=O)(=O)c2ccccc2)cc1OC (stereo unspecified) | -20.3 | -7.77%
28 | Cc1ccc(O)c(C(=O)c2cnn(C(=O)COc3ccc(Cl)cc3)c2)c1 | 23.6 | 4.05%
29 | CCOC(=O)c1c(NC(=O)C(C)N2CCN(C(=O)c3ccco3)CC2)sc2c1CCCC2 (stereo unspecified) | 16.6 | 12%
30 | COc1ccc(NC(=O)CCn2c(=S)[nH]c3ccccc3c2=O)cc1 | 2.22 | 0.97%
31 | CC(C)(C)c1ccc(-n2ncc3c2CCCC3NC(=O)CN2CCOC2=O)cc1 (stereo unspecified) | -6.1 | 7.65%
32 | c1cc2c(cn1)cnc1cscc12 | 40.9 | 7.33%
33 | CCc1cc(=O)[nH]c(SCC(=O)NCc2ccc3c(c2)OCO3)n1 | -4.66 | 1.83%
